Test results taken from PubChem BioAssay (NCI).
Compounds without any hit were thinned out: in the full panel of roughly 79,000, 15% have a hit. Rule as the data show it: active = growth inhibition above about 70%; inactive = the rest.

What was measured:
[1] = NCI Yeast Anticancer Drug Screen. Data for the rad50 strain (AID 155);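 also: 0% = growth of vehicle-only cultures of the same strain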; conditions: S. cerevisiae rad50 strain growth inhibition; at 50.0 µM; hits give high values
In short: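 A DNA repair-deficient yeast mutant serves as the test organism; compound-induced growth inhibition is calculated against vehicle-treated cells.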

[2] = NCI Yeast Anticancer Drug Screen. Data for the mec2-1 strain (AID 157); conditions: S. cerevisiae mec2-1 strain, at 50.0 µM, hits give high values
In short: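 Compounds were applied to mec2-1 yeast cells. Their growth was then compared with that of vehicle-treated cultures to give growth inhibition.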

[3] = NCI Yeast Anticancer Drug Screen. Data for the sgs1 mgt1 strain (AID 161);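 also: 0% = growth of cultures given vehicle only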; conditions: S. cerevisiae sgs1 mgt1 strain, at 50.0 µM, hits give high values
In short: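 This yeast growth screen uses a strain with defined DNA-repair lesions; compound-treated growth is compared with vehicle-treated growth.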

[4] = NCI Yeast Anticancer Drug Screen. Data for the cln2 rad14 strain (AID 165);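 also: 0% = growth equal to vehicle treated cultures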; conditions: S. cerevisiae cln2 rad14 strain, at 50.0 µM, hits give high values
In short: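 Strain: cln2 rad14 yeast, altered in cell cycle control and DNA damage repair. Read-out: growth inhibition vs vehicle.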

[5] = NCI Yeast Anticancer Drug Screen. Data for the bub3 strain (AID 167); conditions: S. cerevisiae bub3 mutant strain, at 50.0 µM, hits give high values
In short: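 Inhibition values come from growth of compound-treated mutant yeast normalised to vehicle-treated controls.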

[6] = NCI Yeast Anticancer Drug Screen. Data for the mlh1 rad18 strain (AID 175); conditions: S. cerevisiae mlh1 rad18 strain growth inhibition; at 50.0 µM; hits give high values
In short: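 A repair-deficient yeast strain is exposed to test compound, and growth is scored relative to vehicle-treated controls.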

Measured: growth inhibition

N#CC(C(=N/NC(N)=S)/C(=N\NC(N)=S)C(C#N)c1ccccc1)c1ccccc1 (centres undefined)
inactive: [1] -34.5% | [2] -5.35% | [3] -30.8% | [4] -8.25% | [5] -14.2% | [6] -15.7%

COCC(N=CN1CCCc2ccccc2[C@@H]1CCCCl)C(C)(C)C (some centres undefined)
inactive: [1] -6.6% | [2] 10.1% | [3] 25.9% | [4] 19.7% | [5] 19.9% | [6] 13.1%

S=C1Cc2c(-c3ccc(Br)cc3)cc(-c3ccccc3)nc2-c2ccccc2N1
inactive: [1] 19.9% | [2] 14.7% | [3] 23.4% | [4] 20.6% | [5] 22.9% | [6] 23.2%

Cc1ccc(C(N)=Nc2ccccc2)cc1
inactive: [1] 0.65% | [2] 0% | [3] -0.3% | [4] -2.85% | [5] 3.3% | [6] 23.4%

Cc1cccc(N=NC2Sc3nc4ccccc4n3C2=O)c1 (centres undefined)
inactive: [1] -16.9% | [2] -19.4% | [3] -20.1% | [4] -9.25% | [5] 2.25% | [6] 2.9%

CCN(CC)CCOC1(Cc2ccccn2)CCCCC1
inactive: [1] 1.2% | [2] 15.2% | [3] 6.7% | [4] 21.3% | [5] -0.4% | [6] -9.75%

CCOC(=O)C(N)CSSCC(N)C(=O)OCC (centres undefined)
inactive: [1] 5.55% | [2] -3.35% | [3] -4.4% | [4] -11.6% | [5] 8.95% | [6] -4.85%

O=C(NC(=S)c1ccccc1)Nc1ccccc1
inactive: [1] 2.1% | [2] 37.5% | [3] 6.85% | [4] -8.85% | [5] 24.4% | [6] 18.9%

O=C1OCCC1n1cc(F)c(=O)[nH]c1=O (centres undefined)
inactive: [1] 3.15% | [2] -5.3% | [3] -3.45% | [4] -39% | [5] -20.2% | [6] -2%

CC(=O)OC/C=C1/CC[C@H]2[C@@H]3CCC4=CC(=O)[C@H](C)C[C@]4(C)[C@H]3[C@@H](O)C[C@]12C
inactive: [1] -1.85% | [2] -2% | [3] 4.05% | [4] 1.8% | [5] -9.2% | [6] -21.8%

CNC1=C(Sc2ccc(C)cc2)C(=O)c2ccccc2C1=O
inactive: [1] -4.9% | [2] 1.8% | [3] 5.4% | [4] -0.45% | [5] -9.05% | [6] -8.7%

CCC(C)C1CCCCC1 (centres undefined)
inactive: [1] -13% | [2] -15.9% | [3] -3.35% | [4] 3.85% | [5] -12.8% | [6] 0.75%

Cc1ccc(S(=O)(=O)OC(c2ccc(Cl)cc2)C(F)(F)F)cc1 (centres undefined)
inactive: [1] 7.55% | [2] -22.6% | [3] -0.55% | [4] 21.9% | [5] 3.45% | [6] 17.8%

CCOC(=O)/C(=C\OC(=O)c1ccccc1)NC(=O)Cc1ccccc1
inactive: [1] -1.9% | [2] 25.6% | [3] 22% | [4] -98.8% | [5] 37.2% | [6] 23.4%

CCCCCCCCC(C)c1cccc(C(C)CCCCCCCC)c1O (centres undefined)
inactive: [1] 33% | [2] 14.6% | [3] 10.5% | [4] 22.2% | [5] 14.8% | [6] 2.6%

CCOC(=O)NC(=S)Nc1ccn(C)c1
inactive: [1] 10.4% | [2] 36.8% | [3] 4.6% | [4] 39.9% | [5] 1.65% | [6] 46.6%

Br
inactive: [1] -11.7% | [2] -33.1% | [3] -54.9% | [4] -20% | [5] -30.6% | [6] -44.1%

c1c2c(cc3c1OCN(C1CC1)C3)OCN(C1CC1)C2
inactive: [1] 0.7% | [2] 5.6% | [3] 10% | [4] -19.2% | [5] -13.8% | [6] -3.35%

Cc1noc(/N=C/c2ccccc2)c1C
inactive: [1] -6.8% | [2] -5.45% | [3] -5.3% | [4] -28.1% | [5] 4.4% | [6] -2.5%

COC(c1ccccc1)(c1ccccc1)c1cc(NS(=O)(=O)c2ccccc2)ccc1NS(=O)(=O)c1ccccc1
inactive: [1] 14.2% | [2] 3.9% | [3] 13% | [4] -17.1% | [5] -4.7% | [6] 8.05%

NNS(=O)(=O)c1cccc(S(=O)(=O)NN)c1
inactive: [1] -13.9% | [2] 12.3% | [3] -3.2% | [4] -4.25% | [5] 5.35% | [6] 5.3%

SC1c2ccccc2-c2ccccc21
inactive: [1] 30.1% | [2] 2.75% | [3] 7.5% | [4] 7.25% | [5] -30.2% | [6] 1.7%

Nc1c(Cl)cnn2nnnc12
inactive: [1] -7.5% | [2] -17.4% | [3] -15.6% | [4] -11.9% | [5] 2.95% | [6] -4.25%

Clc1ccc(N2C(c3ccccc3)=N[C@@H](N3CCOCC3)[C@@H]2N2CCOCC2)cc1
inactive: [1] -13.2% | [2] -15.9% | [3] -9.95% | [4] -30.9% | [5] -1.5% | [6] -4.7%

COC(=O)C1CCC(C(=O)OC)CC1 (centres undefined)
inactive: [1] -4.3% | [2] -22.6% | [3] -2.3% | [4] -1.15% | [5] -9% | [6] -11.1%

C=C1CCC2C(C)(CO)C(O)CCC2(C)C1CCC1=CCOC1=O (centres undefined)
inactive: [1] -22.4% | [2] -17.6% | [3] -3.2% | [4] 3.35% | [5] -4.4% | [6] -8.05%

CCCC(CC)(CC)CO
inactive: [1] -21.6% | [2] -6.9% | [3] -16.4% | [4] 12.1% | [5] -10.4% | [6] -6.15%

COc1cc(Br)c(C2SCC(=O)N2c2nncs2)cc1OC (centres undefined)
inactive: [1] 1.55% | [2] 11.3% | [3] 7.9% | [4] 0.7% | [5] -2.15% | [6] 26.6%

CC(C)(C)c1ccc(O)c(C(O)c2ccncc2)c1 (centres undefined)
inactive: [1] 7.3% | [2] -12.4% | [3] 9.15% | [4] -6.75% | [5] 1.6% | [6] 16.6%

CCSC(C#N)C(C)=O (centres undefined)
inactive: [1] 34.9% | [2] 22.1% | [3] 56.4% | [4] 38.5% | [5] 39% | [6] 42.6%

c1ccc(C(NC2=NCCO2)C2CC2)cc1 (centres undefined)
inactive: [1] -12.8% | [2] -18.4% | [3] -9.1% | [4] 23.3% | [5] -9.55% | [6] -54.9%

O=C(Nc1cccc(Cl)c1)Oc1ccccc1
inactive: [1] 17.6% | [2] 4.45% | [3] -4.3% | [4] 16.4% | [5] 15.3% | [6] 8.2%

NCCCNCCCCN1CCOC1=O
inactive: [1] 2.8% | [2] 1.65% | [3] -3.1% | [4] -6.6% | [5] -11.3% | [6] -17.9%

CN(C)CCN1C(=O)c2c(c3cccn3c3c2cnn3-c2ccccc2)C1=O
inactive: [1] 36.8% | [2] 12.1% | [3] 34% | [4] -43% | [5] 4.9% | [6] 32.6%
